Reference: PubChem BioAssay AID1159580 (chemical genetic matrix, 2015)
Among all 5,500 compounds or so, about 2,000 (36%) were called active. Roughly 18% stayed inconclusive and do not appear here. No stated cut-off is given here; in the data, active means normalized growth mostly below about 0.91 (no sharp cut-off); inconclusive means no clear call, values can overlap the other calls; inactive means mostly above about 0.92. This is one part of the list.

Assay: chemical genetic growth profiling, strain panel (AID 1159580);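 further: tested at 20 µM; growth read once vehicle control cultures reached saturation at 30 °C; 1 = growth at the plate median or of vehicle wells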
Settings: S. cerevisiae deletion strains, growth OD

Measured: normalized growth

COc1cc(OC)c2c(c1)OC(c1ccc(OC)c(OC)c1)C(O)C2 (centres undefined)
inactive: locus YBR021W, strain FUR4, stronger effect = lower value 1.04 | locus YBR229C, strain ROT2, stronger effect = lower value 1.01 | locus YCL029C, strain bik1, stronger effect = lower value 1.03 | locus YDL035C, strain GPR1, stronger effect = lower value 1.08 | locus YDL074C, strain BRE1, stronger effect = lower value 1.11 | locus YDL101C, strain DUN1, stronger effect = lower value 1.02 | locus YDL185W, strain tfp1, stronger effect = lower value 1.03 | locus YDL192W, strain arf1, stronger effect = lower value 1.02 | locus YDR101C, strain arx1, stronger effect = lower value 0.991 | locus YDR162C, strain NBP2, stronger effect = lower value 1.04 | locus YDR318W, strain mcm21, stronger effect = lower value 1.03 | locus YDR388W, stronger effect = lower value 1 | locus YDR502C, strain sam2, stronger effect = lower value 1.03 | locus YER110C, stronger effect = lower value 1.01 | locus YER155C, strain BEM2, stronger effect = lower value 0.999 | locus YER167W, strain BCK2, stronger effect = lower value 1 | locus YGL078C, strain dbp3, stronger effect = lower value 1.03 | locus YGL086W, strain mad1, stronger effect = lower value 1.02 | locus YGL248W, strain PDE1, stronger effect = lower value 1.06 | locus YGR078C, strain PAC10, stronger effect = lower value 1.04 | locus YGR135W, strain pre9, stronger effect = lower value 1.05 | locus YGR252W, strain gcn5, stronger effect = lower value 1.05 | locus YHR030C, strain SLT2, stronger effect = lower value 1.02 | locus YHR079C, strain IRE1 (second series), stronger effect = lower value 1.02 | locus YHR094C, strain hxt1, stronger effect = lower value 1.01 | locus YHR129C, strain ARP1, stronger effect = lower value 1.02 | locus YHR200W, strain rpn10, stronger effect = lower value 1.04 | locus YIL066C, strain RNR3, stronger effect = lower value 1.02 | locus YIL073C, strain SPO22, stronger effect = lower value 1.16 | locus YIL125W, strain kgd1, stronger effect = lower value 1.02 | locus YIR030C, strain dcg1, stronger effect = lower value 1.02 | locus YJL095W, strain BCK1, stronger effect = lower value 1.07 | locus YJL134W, strain LCB3, stronger effect = lower value 1.01 | locus YJL168C, strain set2, stronger effect = lower value 1.01 | locus YJL187C, strain SWE1 (second series), stronger effect = lower value 1.05 | locus YJR043C, strain POL32, stronger effect = lower value 1.06 | locus YKL009W, strain mrt4, stronger effect = lower value 1.04 | locus YKL068W, stronger effect = lower value 0.998 | locus YKL085W, strain MDH1 (second series), stronger effect = lower value 1.01 | locus YKL085W, strain MDH1, stronger effect = lower value 1.01 | locus YKR001C, strain vps1, stronger effect = lower value 1.03 | locus YLR039C, strain RIC1, stronger effect = lower value 1.17 | locus YLR058C, strain SHM2, stronger effect = lower value 1.03 | locus YLR102C, strain apc9, stronger effect = lower value 1.01 | locus YLR268W, strain sec22, stronger effect = lower value 1.01 | locus YLR371W, strain rom2, stronger effect = lower value 1.05 | locus YLR418C, strain cdc73, stronger effect = lower value 1.04 | locus YML016C, strain PPZ1, stronger effect = lower value 1.01 | locus YML032C, strain rad52, stronger effect = lower value 1.02 | locus YML124C, strain tub3, stronger effect = lower value 1 | locus YMR078C, strain ctf18, stronger effect = lower value 1.02 | locus YMR223W, strain ubp8, stronger effect = lower value 1.02 | locus YMR307W, strain GAS1, stronger effect = lower value 1.22 | locus YNL067W, strain RPL9B, stronger effect = lower value 1.01 | locus YNL233W, strain BNI4, stronger effect = lower value 1.05 | locus YNL250W, strain rad50, stronger effect = lower value 1.05 | locus YNL271C, strain bni1, stronger effect = lower value 1.01 | locus YNL298W, strain CLA4, stronger effect = lower value 1.03 | locus YNL307C, strain MCK1, stronger effect = lower value 1.01 | locus YNR052C, strain pop2, stronger effect = lower value 1.05 | locus YOL012C, strain htz1 1.04 | locus YOL147C, strain pex11, stronger effect = lower value 1.03 | locus YOR061W, strain CKA2, stronger effect = lower value 1.01 | locus YOR069W, strain VPS5, stronger effect = lower value 1.02 | locus YOR136W, strain idh2, stronger effect = lower value 1.02 | locus YOR144C, strain elg1, stronger effect = lower value 1.01 | locus YOR184W, strain ser1, stronger effect = lower value 1.02 | locus YOR316C, strain cot1, stronger effect = lower value 1.03 | locus YPL241C, strain CIN2, stronger effect = lower value 1.02 | locus YPR119W, strain clb2, stronger effect = lower value 1.01 | locus YPR141C, strain kar3, stronger effect = lower value 1.02 | locus YPR163C, strain tif3, stronger effect = lower value 1.02 | locus YPR167C, strain met16, stronger effect = lower value 1.04 | strain wtn01, stronger effect = lower value 1.03
